High-throughput results (PubChem BioAssay)
Vaccinia mCherry: inhibitors of vaccinia virus infection (mCherry reporter signal); Vaccinia virus mCherry reporter infection, fluorescence; AID 720579; Potency, µM (highest dose often 36.5 µM), for the others: at the top dose activity change, negative = inhibition, hits mostly inhibitors; 310,000 tested, 0.63% active; calls by dose curve; tested in A549 cells; note: nearly all actives have a fitted effect of over 35% in size
Vaccinia Venus: inhibitors of vaccinia virus (Venus reporter). Potency, µM (doses to about 36.5 µM), inactives show at the top dose activity change, negative = inhibition, actives largely listed as inhibitors. 330,000 tested, 0.46% active. AID 720580. Vaccinia virus Venus reporter expression, fluorescence; calls by dose curve; tested in A549 cells; note: nearly all actives have a fitted effect of over 30% in size
Giardia FBPA inh: inhibitors of Giardia lamblia fructose-1,6-bisphosphate aldolase; A8B2U2; purified Giardia FBPA; Potency, µM (doses to about 59.6 µM), for inactives: at the top dose activity, negative = inhibition, hits mostly inhibitors; 290,000 tested, 0.71% active; AID 2451; active = well fitted inhibition curve with a large enough effect; inconclusive = small, poorly fitted or top-dose-only effect, or effect the other way; note: nearly all actives have a fitted effect of over 55% in size
Target sequence (A8B2U2 whole entry, looked up): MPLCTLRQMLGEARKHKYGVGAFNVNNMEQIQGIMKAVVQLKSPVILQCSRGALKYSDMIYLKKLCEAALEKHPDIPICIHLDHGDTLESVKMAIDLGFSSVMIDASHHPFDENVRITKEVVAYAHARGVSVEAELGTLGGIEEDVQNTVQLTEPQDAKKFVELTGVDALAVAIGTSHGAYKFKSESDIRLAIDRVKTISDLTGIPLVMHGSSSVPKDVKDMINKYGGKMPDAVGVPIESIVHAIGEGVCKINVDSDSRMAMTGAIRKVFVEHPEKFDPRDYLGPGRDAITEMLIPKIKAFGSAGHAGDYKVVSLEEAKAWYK
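40 nM FBPA preincubated 10 min at RT with compound (up to 57.5 uM final), then substrate plus GAPDH/TPI/NAD/arsenate coupling and diaphorase/resazurin added. Fluorescence read after 20 min at RT, 525/598 nm.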
FMDV inh: blocks foot and mouth disease virus; FMDV antiviral cell-based qHTS; 410,000 tested, 1.2% active; Potency, µM (top dose mostly 57.9 µM), without a hit: at the top dose activity change, negative = inhibition, usual class: inhibitors; AID 1159524; calls by dose curve; tested in HEK293T cells; note: read-out not given here; nearly all actives have a fitted effect of over 45% in size
* = called active by the depositor; i = inactive; u = inconclusive; x = no result given; [ ] = remark or other dose. Hits are enriched below; roughly 2.2% of the tested compounds scored in any of these assays. % is set by controls: 0 for no effect and ±100 for the full control effect; potency is the fitted concentration of half-maximal effect.

SMILES | Vaccinia mCherry | Vaccinia Venus | Giardia FBPA inh | FMDV inh
CCOC(=O)N1CCN(S(=O)(=O)c2ccc(C(=O)NNc3nc4c(C)cc(C)cc4s3)cc2)CC1 | 10µM* | u | u | -16%
O=C1C=C(N(CCO)Cc2ccccc2)c2ccccc2C1=O | 11µM* | u | 0.35µM* | 14µM*
C#CCN(C[C@@H]1[C@@H](OC(=O)NCc2ccco2)[C@@H](OC(=O)NCc2ccco2)Cn2c(=O)n(CCCCCC)c(=O)n21)S(=O)(=O)c1ccc(C)cc1 | -19% | -25% | x | 28µM*
CCCCC(=O)NC(c1ccccc1)c1ccc2cccnc2c1O (stereo not drawn) | 1.6µM* | u | u | -4%
CCc1cc(C(=O)NCCN2Cc3ccccc3OC(c3ccsc3)C2)n(C)n1 (stereo not drawn) | -12% | -21% | x | -20%
CCS(=O)(=O)c1ncc(Cl)c(C(=O)Nc2ccc(C)cc2)n1 | u | u | 10% | 14µM*
CCCc1[nH]nc2c1C(c1ccccc1OCC)C(C#N)=C(N)O2 (stereo not drawn) | x | x | -9% | -20%
C=C1C(=O)[C@]23C[C@H]1CC[C@H]2[C@]1(C)[C@@H](OC(C)=O)CC[C@@](C)(C(=O)O)[C@H]1C[C@@H]3OC(C)=O | i | 1% | x | u
Cc1cccc(-c2cnc(C)nc2C2CCCN(C(=O)c3cccc(Cn4cccn4)c3)C2)c1 (stereo not drawn) | -8% | 1% | x | -19%
CN1CCN(Cc2cc(Cl)c3cccnc3c2OC(=O)c2cccs2)CC1 | 11µM* | u | 1% | -19%
COc1cc2nc(N3CCCCC3)nc(NC3CCN(Cc4ccccc4)CC3)c2cc1OC | -7% | -28% | x | x
CN(C)c1ccc(CN2CCc3nc(N4CCN(c5ccccn5)CC4)ncc3C2)cc1 | u | -27% | x | 7.9µM*
CCNC(=O)c1c(NC(=O)c2nc(S(=O)(=O)CC)ncc2Cl)sc2c1CCCC2 | -1%[7.34 µM] | 0%[7.34 µM] | x | u
CC1=C(C)C(=O)C(N2CCOCC2)=CC1=O | x | x | 1.4µM* | 0%
CCOc1ccc(CCNC(=O)CSc2nnnn2-c2ccccc2)cc1OCC | -4% | -7% | x | -13%
N#Cc1ccc(/C=C/C(=O)c2cccnc2)cc1 | x | x | -6% | 40µM*
Cc1ccccc1Nc1c(-c2cccnc2)nc2cccc(C)n12 | -25% | -28% | 5% | u
CN(CCOc1ccccc1)CC(=O)Nc1cccc(Br)c1 | -1% | -5% | u | -14%
COc1ccccc1CN1C(=O)[C@@H]2Cc3c([nH]c4ccccc34)C(C)(C)N2C1=O | x | x | x | 28µM*
CNCc1nc(-c2ccc[nH]2)c2cc(Cl)ccc2n1 | 27% | 9% | x | x
COc1cccc(/C=N/Nc2ccc([N+](=O)[O-])cn2)c1O | 1.1µM* | u | 2% | u
O=C1c2cccc3c([N+](=O)[O-])ccc(c23)C(=O)N1c1ccccn1 | i | 10% | x | u
COc1ccc(N(Cc2cc(=O)[nH]c3ccccc23)C(=O)CCl)cc1 | -19% | -27% | -8% | 20µM*
N#C/C(=C\c1ccccn1)c1ccccn1 | 3.5µM* | u | 0% | 10%
COc1ccc(-c2nc3ccc(NC(=O)COC(C)=O)cc3c(=O)n2Cc2ccccc2)cc1COc1ccc(NC(C)=O)cc1 | i | -11% | x | x
SMILES | Vaccinia mCherry | Vaccinia Venus | Giardia FBPA inh | FMDV inh
COc1ccccc1C1(O)CCN(CCCn2c3ccccc3c3ccccc32)CC1 | x | x | 0% | u
C=CC(C)(O)CC1[C@@]2(C)CCCC(C)(C)C2CC[C@]1(C)O (stereo partly drawn) | x | x | -9% | -11%
CCOC(=O)Cc1csc(NC(=O)c2ccc([N+](=O)[O-])cc2[N+](=O)[O-])n1 | -25% | u | u | -8%
Cc1ccc(NC(=O)c2ccc(N3CCOCC3)c([N+](=O)[O-])c2)cc1S(=O)(=O)N1CCOCC1 | -12% | -23% | -4% | 13µM*
C/C(CC(=O)Nc1ccc(Cl)c(C(F)(F)F)c1)=N\NC(=O)c1ccccc1O | 10µM* | u | 0% | u
CN(C)C(=O)c1ccc(-c2ccc3ncnc(NCc4ccccc4)c3c2)cc1 | x | x | 3% | 18%
CCOC(=O)c1c[nH]c(=S)n(-c2ccccc2)c1=O | i | -8% | x | 11%
CN(C)CC(C)(C)CNC(=O)c1cnn(-c2ncc3c(n2)-c2ccccc2CC3)c1-c1ccco1 | -3% | -7% | x | -15%
Cc1cc(C)c2nccc(C)c2c1 | -12% | -9% | x | x
CCOc1ccccc1C1CC(=O)Nc2cc3c(cc21)OCCO3 (stereo not drawn) | x | x | -7% | 18µM*
Cc1cc(C)n(-c2ccc(C(=O)Nc3ccc(C)c(S(=O)(=O)N4CCOCC4)c3)cc2)n1 | u | -24% | -2% | 14µM*
CCC(=O)Nc1ccc(/C=C(\C(C)=O)C(=O)c2ccccc2)cc1 | i | -19% | 5% | 28µM*
CCCC/C=C/[C@H](c1ccccc1)[C@H](CO)Cc1ccc([N+](=O)[O-])cc1 | x | x | -3% | x
COc1cccc(OC)c1C(=O)Nc1ccc2c(c1)N(C(C)=O)CCC2 | -13% | -11% | x | -8%
COc1ccc2c(c1)c(C(=O)N/N=C/c1cccc(O)c1)c(C)n2C | -10% | -10% | -13% | 2%
COc1ccc(-c2cc(C)cc3c2OC(CNC(=O)c2cc(C(C)C)on2)C3)nn1 (stereo not drawn) | -7% | 5% | x | -3%
COC(=O)c1c(NC(=O)c2ccc([N+](=O)[O-])o2)sc2c1CCN(C(C)C)C2 | u | 14µM* | -14% | u
CCN(CC)C(=O)C1CCCN(c2ncnc3c2cnn3-c2ccc(Cl)cc2)C1 (stereo not drawn) | i | u | -4% | 20µM*
Cc1ccc(S(=O)(=O)Cc2ccc(C(=O)NCCc3ccc(Cl)cc3)o2)cc1 | -15% | -9% | x | u
COCC1CCCN(Cc2ccc3c(c2)CN(C(=O)c2cccnc2OC)CCO3)C1 (stereo not drawn) | -10% | u | x | -10%
COc1cccc(C(=O)NC(=S)Nc2cccnc2)c1 | i | -7% | u | 14%
Cn1c(=O)[nH]c(=O)c2[nH]c(N(Cc3ccccc3)Cc3ccccc3)nc21 | x | u | 12% | 40µM*
c1ccc2cc(N3CCCCC3)ccc2c1 | u | -14% | x | 33%
COc1ccc(C(=O)NNC(=O)c2ccc3ccccc3n2)cc1 | 11µM* | u | x | -21%
Cc1ccccc1OCC(=O)Nc1nnc(-c2ccncc2)s1 | -9% | -18% | 0% | -24%
SMILES | Vaccinia mCherry | Vaccinia Venus | Giardia FBPA inh | FMDV inh
CN(C)CCCCCCNc1nccc(N2CCN(C)CC2)n1 | -17% | -18% | x | x
Cc1ccc(-n2ncc3c(N4CCN(Cc5ccccc5)CC4)ncnc32)cc1C | -5% | -6% | x | 14µM*
Cc1ccc(C(=O)N/C(=C\c2ccc(-c3ccccc3[N+](=O)[O-])o2)C(=O)NCCN(C)C)cc1 | -15% | -23% | 5µM* | -16%
Clc1nssc1=Nc1ccc(Br)cc1 | i | -21% | u | u
N#Cc1ccc(Oc2nc(C#N)cc(-c3ccccc3)n2)cc1 | -10% | -21% | 0% | 11µM*
O=C1C(Cl)=C(NCCN2CCOCC2)C(=O)c2ncccc21 | x | x | 11% | 16µM*
COc1ccc(O)c(/C=N/NC(=S)Nc2cccnc2)c1 | 11µM* | u | 17% | 10%
